PAFAH1B2 inh – PAFAH1B2 enzyme inhibitors, primary screen, biochemical, fluorescence polarization, human; inhibition, % at 3.39 µM; recombinant PAFAH1B2, FP-rhodamine activity probe; 340,000 tested, 1.2% active; Platelet-activating factor acetylhydrolase IB subunit alpha2 (Homo sapiens), P68402;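 active = inhibition above the mean of all tested compounds plus 3 SD, cut at about 24% in these data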;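 also: 0% = enzyme with DMSO and 100% = wells lacking PAFAH1B2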
Target sequence (P68402 whole entry, looked up): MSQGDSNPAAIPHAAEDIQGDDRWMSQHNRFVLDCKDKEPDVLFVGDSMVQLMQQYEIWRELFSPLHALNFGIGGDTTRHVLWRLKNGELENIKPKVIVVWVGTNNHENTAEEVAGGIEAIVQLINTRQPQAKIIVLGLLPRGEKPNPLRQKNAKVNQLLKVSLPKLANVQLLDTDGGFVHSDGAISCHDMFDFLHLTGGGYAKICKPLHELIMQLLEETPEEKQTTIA
EBNA-1 inhibitor – EBNA-1 DNA-binding inhibitors, primary screen, biochemical, fluorescence polarization. inhibition, % at 14.8 µM. 300,000 tested, 0.34% active; in the data active = inhibition above about 28%
PAFAH2 inh – PAFAH2 enzyme inhibitors, primary screen, biochemical, fluorescence polarization, human | recombinant PAFAH2, FP-rhodamine activity probe | AID 492956, 2010 | inhibition, % at 3.39 µM | 340,000 tested, 0.99% active;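 active = inhibition above the mean over all tested compounds plus 3 SD, cut at about 30% in these data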;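 also: inhibitors block probe labeling of enzyme so polarization drops; 0% = enzyme with DMSO and 100% = wells lacking PAFAH2 protein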
pPAFAH inh – pPAFAH enzyme inhibitors, primary screen, biochemical, fluorescence polarization, human; AID 463082, 2010; inhibition, % at 3.39 µM; 330,000 tested, 1.5% active; recombinant pPAFAH, FP-rhodamine probe fluorescence polarization; Platelet-activating factor acetylhydrolase (Homo sapiens), Q13093;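 active = inhibition above the mean inhibition across the screen plus 3 SD, cut at about 25% in these data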;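 also: inhibitors block binding of the rhodamine activity-based probe so polarization drops; 0% = enzyme with DMSO and 100% = wells lacking pPAFAH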
ZTA DNA inh – blocks Epstein-Barr virus ZTA, an EBNA-1 counter-screen; P03206; ZTA-DNA binding, fluorescence polarization; inhibition, % at 11 µM; 320,000 tested, 0.15% active; in the data active = inhibition above about 33%
PAFAH1B3 FP inh – PAFAH1B3 enzyme inhibitors, primary screen, biochemical, fluorescence polarization, human. inhibition, % at 3.39 µM. Platelet-activating factor acetylhydrolase IB subunit alpha1 (Homo sapiens), Q15102. AID 492972, 2010. 340,000 tested, 0.28% active. recombinant PAFAH1B3, FP-rhodamine probe;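 active = inhibition above the screen-wide average of all tested compounds plus 3 SD, cut at about 25% in these data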;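 also: 0% = enzyme with DMSO only and 100% = wells lacking PAFAH1B3 protein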
Target sequence (Q15102 whole entry, looked up): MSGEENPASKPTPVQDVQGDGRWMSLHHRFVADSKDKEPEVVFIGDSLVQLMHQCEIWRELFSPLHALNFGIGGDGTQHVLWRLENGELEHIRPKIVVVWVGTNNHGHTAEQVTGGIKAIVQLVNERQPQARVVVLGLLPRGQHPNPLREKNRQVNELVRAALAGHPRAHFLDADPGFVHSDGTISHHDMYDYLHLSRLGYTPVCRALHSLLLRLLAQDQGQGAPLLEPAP
EBNA-1 confirm – EBNA-1 DNA-binding inhibitors, retest, confirmation, biochemical, fluorescence polarization, triplicate | inhibition, % at 14.8 µM | shares compounds with EBNA-1 inhibitor | AID 2292, 2010 | Recombinant EBNA-1 DBD, Cy5-DNA fluorescence polarization | 830 tested, 35% active;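 active = mean inhibition across replicates above a set limit taken from the earlier primary screen, cut at about 28% in these data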;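 also: plate controls were EBNA-1 protein with DMSO for no effect and wells lacking EBNA-1 for full effect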
ZTA DNA inh trip – EBV Zta DNA binding inhibitors, counter-screen for EBNA-1 inhibitor project, biochemical, fluorescence polarization, triplicate; Zta-ZRE DNA binding, Cy5 fluorescence polarization; 830 tested, under 10 active; AID 2328, 2010; shares compounds with EBNA-1 inhibitor; inhibition, % at 11.1 µM;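 active = mean inhibition over triplicates above a set limit taken from the primary EBNA-1 screen, cut at about 37% in these data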;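 also: purified full length Zta protein with Cy5 labeled ZRE DNA probe; 0% = Zta with DMSO and 100% = wells lacking Zta protein; inhibitors lower polarization by freeing the labeled DNA probe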
* hit, by the source's call; . = no result shown. This is a sample that favours compounds with a hit; in the whole collection about 2.9% have one here.

SMILES	PAFAH1B2 inh	EBNA-1 inhibitor	PAFAH2 inh	pPAFAH inh	ZTA DNA inh	PAFAH1B3 FP inh	EBNA-1 confirm	ZTA DNA inh trip
N#C/C(=C\c1cn(Cc2ccccc2F)c2ccccc12)C(=O)NCc1ccco1	1	62*	-5	2	6	-2	57*	-6
COc1ccc(N2C(=O)c3ccccc3C2O)cc1 (configuration not stated)	3	8	2	0	-18	-2	.	.
CCOC(=O)Cc1cc(=O)[nH]c(Nc2nc3ccccc3o2)n1	7	2	8	14	1	8	.	.
COc1ccccc1C(=O)Nc1nc2ccccc2s1	2	31*	2	-9	-12	-2	-5	-2
COc1ccc(NC(=O)c2cc(-c3cccnc3)nc3c(C)c(C)ccc23)c(OC)c1	4	33*	5	10	8	1	24	-6
Cc1ccc(Cl)c(NC(=O)COC(=O)C2CCC2)c1Cl	0	-7	7	19	-7	1	.	.
CC(=O)/C(=N\Nc1cccc(Cl)c1)Sc1nnc(-c2ccccc2)n1-c1ccccc1	-3	33*	-11	2	9	2	16	-7
Cc1cc(C(=O)NCC(=O)OC(C)C(=O)N2CCOCC2)ccc1[N+](=O)[O-] (configuration not stated)	-4	.	-1	-1	1	1	.	.
Nc1ccccc1-n1cccc1	.	-4	.	4	-15	.	.	.
COc1ccc(NC(=O)c2ccc3c(c2)CCN3S(=O)(=O)c2ccccc2)c(OC)c1	4	28*	4	8	-1	-1	15	5
CSC1=NSC2=NC(=O)/C(=C\c3coc4ccccc4c3=O)C(=N)N12	10	9	26	4	5	2	.	.
COC(=O)c1ccc2c(=O)n(CCCCCC(=O)NCc3ccc4c(c3)OCO4)c(=O)[nH]c2c1	-5	63*	-6	0	0	-9	24	-14
O=C(CSc1nnc(-c2ccc(O)cc2)o1)Nc1ccc2c(c1)OCCO2	5	34*	7	-2	-7	5	12	9
O=C(CSc1n[nH]c(-c2ccco2)n1)Nc1sc2c(c1C(=O)Nc1ccccc1)CCCC2	1	36*	0	1	20	0	20	8
O=C(NCc1ccc2c(c1)OCO2)C1CCC(CNS(=O)(=O)c2ccc(Cl)cc2)CC1 (configuration not stated)	5	30*	2	3	-2	7	63*	8
NS(=O)(=O)c1ccc(NC(=S)NC(=O)c2ccc3c(c2)OCO3)cc1	3	61*	5	7	10	-5	72*	22
COc1ccc(S(=O)(=O)Nc2ccccc2)cc1	6	0	13	18	9	7	.	.
O=C(COC(=O)Cc1ccsc1)Nc1ccccc1	-3	-10	15	27*	-6	12	.	.
CC(OCc1ccccc1)C(NC(=O)OC(C)(C)C)C(=O)NCC1CCCO1 (configuration not stated)	0	46*	-6	1	-12	-8	-8	-4
O=C(CN1C(=O)NC2(CCCCCC2)C1=O)c1ccc(OC(F)F)cc1OC(F)F	-1	6	-8	2	-10	4	.	.
COc1nc(N(C)C)nc(N(C#N)S(=O)(=O)c2ccc(C)cc2)n1	2	0	-1	5	1	14	.	.
CS(=O)(=O)Cc1ccc(C(=O)N2CCN(C(=O)c3cccs3)CC2)cc1	6	.	-6	2	.	1	.	.
O=C(CSc1nc2ccccc2c(=O)n1-c1ccccc1)N1CCc2ccccc21	3	41*	-5	7	13	4	38*	0
CCCCOc1ccc(C(=O)Nn2c(-c3cccs3)nc3ccccc3c2=O)cc1	2	95*	-2	-12	3	5	41*	0
NS(=O)(=O)c1ccc(NC(=O)/C=C/c2cccs2)cc1	-3	55*	1	-13	0	5	1	0
SMILES	PAFAH1B2 inh	EBNA-1 inhibitor	PAFAH2 inh	pPAFAH inh	ZTA DNA inh	PAFAH1B3 FP inh	EBNA-1 confirm	ZTA DNA inh trip
O=C1c2ccccc2C(=O)N1CCCCN(C(=O)c1cc2ccccc2oc1=O)c1ccc(Cl)cc1	0	37*	-6	4	1	6	0	19
CCN(CC(=O)NCc1cccs1)C(=O)CCCOc1ccccc1	6	.	-5	-5	-12	7	.	.
Cc1ccc(-n2cccc2/C=C2/C(=N)N3C(=NC2=O)SN=C3S(C)(=O)=O)cc1Cl	-8	32*	-11	-6	15	-5	15	6
CC1(c2cccc(Br)c2)NC(=O)N(CC(=O)Nc2ccc3c(c2)OCCO3)C1=O (configuration not stated)	3	.	1	8	.	14	.	.
COc1cccc(/C=N/NC(=O)c2ccc(CN3c4cccc5cccc(c45)S3(=O)=O)cc2)c1	-11	30*	-22	-10	-3	-12	17	2
CCN(C(=O)COC(=O)c1ccc(Cl)cc1N)C1CCCCC1	4	-6	1	4	21	7	.	.
O=C(CC(Sc1n[nH]c(-c2ccccc2)n1)c1ccccc1)NCc1ccccc1 (configuration not stated)	-1	33*	-5	4	2	10	10	9
O=C(CSC(=S)N1CCCCC1)Nc1nc(-c2ccccc2)c(-c2ccccc2)o1	5	36*	-5	8	26	8	6	-1
O=C(NCC1CCCO1)C(c1ccncc1)N(Cc1cccs1)C(=O)Cn1nnc(-c2ccc(F)cc2)n1 (configuration not stated)	5	13	5	1	13	5	.	.
COc1ccccc1CNC(=O)C1CCN(C(=O)N(C)C)CC1	2	78*	7	8	31	8	3	3
COC(=O)C1=C(C)NC2=C(C(=O)c3ccccc32)C1c1cccc(OC)c1 (configuration not stated)	3	28*	11	5	-5	10	38*	4

Bioassay records (PubChem)
